± gives the standard deviation of the averaged measurements.
Assays:
Conditions in all cases: concentration: 10 µM; 24 h
HCC1569 [1] = assay: cell number relative to DMSO (% of DMSO); higher = more cells (less growth inhibition / toxicity)
In short: (§1)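 Treatment: HCC1569 and TDF cells, 800 per well in 384-well plates with RPMI and 10% FBS, were given compounds at 10 µM for 24 h at 37 °C, in triplicate. Readout: after 3.7% formaldehyde fixation, cells were stained with a rabbit anti-H1.0 antibody, an AlexaFluor 647 secondary and DAPI. Reported values are H1.0 nuclear intensity or cell number as percent of the plate control, taken as the median of replicates, with positional smoothing for HCC1569.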

TDF [2] = assay: as above
In short: as §1

TDF [3] = assay: H1.0 immunofluorescence intensity relative to DMSO (% of DMSO); higher = stronger H1.0 induction, active = 120 or more
In short: as §1

HCC1569 [4] = assay: H1.0 immunofluorescence intensity relative to DMSO (% of DMSO); higher = stronger H1.0 induction, active = 140 or more
In short: as §1
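Throughout, for H1.0 immunofluorescence intensity relative to DMSO: TDF is a line of transformed human dermal fibroblasts of mesenchymal origin.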
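Throughout, for cell number relative to DMSO: TDF denotes transformed human dermal fibroblasts of mesenchymal origin.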

Row | Structure (SMILES) | cell number (HCC1569 [1]) | cell number (TDF [2]) | H1.0 immunofluorescence intensity (TDF [3]) | H1.0 immunofluorescence intensity (HCC1569 [4])
1 | O=C(O)C1C2CCC(O2)C1C(=O)O (stereo unspecified) [Endothall] | 97.6 | 97.8 | 108 (inactive) | 129 (inactive)
2 | CCCN(CCC)C1CCc2cccc(O)c2C1 (racemic) | 101 | 88.4 | 98 (inactive) | 86.9 (inactive)
3 | Cl.OCc1cnc[nH]1 [4-Imidazolemethanol hydrochloride] | 99.6 | 102 | 93.3 (inactive) | 94.1 (inactive)
4 | COc1ccc(CCN2CCC(Nc3nc4ccccc4n3Cc3ccc(F)cc3)CC2)cc1 [Astemizole] | 88.6 | 89 | 109 (inactive) | 143 (active)
5 | CNC1CC2OC(C)(C1OC)n1c3ccccc3c3c4c(c5c6ccccc6n2c5c31)C(=O)NC4 (stereo unspecified) [Staurosporine, Streptomyces sp.] | 56.3 ± 58 | 47.9 ± 67 | 149 (active) | 84.1 (inactive)
6 | C=C(C)C1C2OC(=O)C1C1(O)CC3OC34C(=O)OC2C14C (stereo unspecified) [Picrotoxinin] | 105 | 105 | 95.4 (inactive) | 90.9 (inactive)
7 | CCS(=O)(=O)Nc1cccc(C(=C2CCCCC2)c2cnc[nH]2)c1 | 99.6 | 101 | 94.6 (inactive) | 92.5 (inactive)
8 | Cc1cc2c(C(C)C)c(O)c(O)c(C=O)c2c(O)c1-c1c(C)cc2c(C(C)C)c(O)c(O)c(C=O)c2c1O [Gossypol] | 80.6 ± 22 | 99.6 ± 5.5 | 92.2 (inactive) | 103 (inactive)
9 | O=C(O)C=CC(=O)O.O=[N+]([O-])c1ccc2nc(N3CCNCC3)ccc2c1 [Quipazine, 6-nitro-, maleate] | 96.6 | 95.5 | 95.2 (inactive) | 107 (inactive)
10 | Cc1c(C(=O)Nc2cccc(C(F)(F)F)c2)cc(-c2ccccc2)n1CCCN1CCOCC1 | 92.8 | 94.3 | 95 (inactive) | 115 (inactive)
11 | CCC12C=CCN3CCC4(c5ccc(OC)cc5N(C)C4C(O)(C(=O)OC)C1OC(C)=O)C32 (stereo unspecified) [Vindoline] | 102 | 91.6 | 91.7 (inactive) | 90.1 (inactive)
12 | Oc1ccc2c3c1OC1C(O)CCC4(O)C(C2)N(CC2CCC2)CCC314 (stereo unspecified) [Nalbuphine] | 105 | 105 | 89.2 (inactive) | 104 (inactive)
13 | O=C1Nc2ccc3ncsc3c2C1=Cc1cnc[nH]1 [PKR Inhibitor] | 61.1 | 17 | 112 (inactive) | 136 (inactive)
14 | CC1Cc2c(Cl)cc(C(=O)NC(Cc3ccccc3)C(=O)O)c(O)c2C(=O)O1 (stereo unspecified) [Ochratoxin A] | 107 | 92.7 | 103 (inactive) | 92.1 (inactive)
15 | CC12NC(Cc3ccccc31)c1ccccc12.O=C(O)C=CC(=O)O (single isomer, unassigned; (+)) [(+)-MK-801 hydrogen maleate] | 103 | 99 | 98.6 (inactive) | 89.3 (inactive)
16 | COc1ccc(CC2NCCc3cc(OC)c(OC)cc32)cc1OC.Cl (stereo unspecified) | 99.3 | 109 | 94.3 (inactive) | 80.5 (inactive)
17 | CC1=C(O)C(=O)C2OC2C1=O (single isomer, unassigned; (-)) | 80 | 98.1 | 96.7 (inactive) | 117 (inactive)
18 | O=C(O)C1CCN1 [L-azetidine-2-carboxylic acid] | 100 | 103 | 92.3 (inactive) | 92 (inactive)
19 | CN1Cc2c(ccc3c2OCO3)C2C(O)Cc3cc4c(cc3C21)OCO4 (single isomer, unassigned; (+)) [(+)-Chelidonine] | 58 | 7.56 | 193 (active) | 148 (active)
20 | CCCCCC(C=CC=CCCCCCCCCCC(=O)O)OO (stereo unspecified) | 111 | 92.8 | 94.4 (inactive) | 103 (inactive)
21 | Cl.Clc1ccc(N2CCN(Cc3c[nH]c4ncccc34)CC2)cc1 [L-745,870 hydrochloride] | 99.5 | 90.2 | 115 (inactive) | 102 (inactive)
22 | C[N+](C)(C)CC#CCN1CCCC1=O.[I-] [Oxotremorine methiodide] | 106 | 97 | 100 (inactive) | 98.8 (inactive)
23 | NC1CC1c1ccccc1 (stereo unspecified) [Tranylcypromine] | 102 | 117 | 109 (inactive) | 96 (inactive)
24 | CN(C)C(=O)Oc1cc(OC(=O)N(C)C)cc(C(O)CNC(C)(C)C)c1 (stereo unspecified) [Bambuterol] | 101 | 112 | 93.5 (inactive) | 106 (inactive)
25 | CN(C)C(=O)Oc1cccc([N+](C)(C)C)c1.COS(=O)(=O)[O-] | 109 | 103 | 97.7 (inactive) | 98.3 (inactive)

Row | Structure (SMILES) | cell number (HCC1569 [1]) | cell number (TDF [2]) | H1.0 immunofluorescence intensity (TDF [3]) | H1.0 immunofluorescence intensity (HCC1569 [4])
26 | COc1ccc(-n2nc(C(F)(F)F)cc2-c2ccc(Cl)cc2)cc1 | 104 | 106 | 87.5 (inactive) | 90.3 (inactive)
27 | CCC1CN2CCc3cc(OC)c(OC)cc3C2CC1CC1NCCc2cc(OC)c(OC)cc21.Cl.Cl (stereo unspecified) [Emetine dihydrochloride hydrate] | 57.5 | 20.6 | 114 (inactive) | 99 (inactive)
28 | C=CC1CN2CCC1CC2C(O)c1ccnc2ccccc12 (single isomer, unassigned; (-)) [(-)-Cinchonidine] | 100 | 99.7 | 101 (inactive) | 100 (inactive)
29 | CCC1C=CC=CCC(C)C(O)C(C)(O)C(=O)C(C)C(O)C(C)C(=O)C(C)C(O)C(C)C=CC(=O)OC2C(C)C(CC1)OC1(CCC(C)C(CC(C)O)O1)C2C (stereo unspecified) [Oligomycin A] | 79.8 ± 16 | 87 ± 27 | 93.9 (inactive) | 114 (inactive)
30 | O=C(Oc1ccc([N+](=O)[O-])cc1)N1CCN(Cc2cccc(Oc3ccccc3)c2)CC1 [4-nitrophenyl 4-(3-phenoxybenzyl)-1-piperazinecarboxylate] | 97.4 | 104 | 101 (inactive) | 105 (inactive)
31 | CCC(C)C=C(C)C=CC1=CC2=C(Cl)C(=O)C(C)(OC(C)=O)C(=O)C2=CO1 (stereo unspecified) [Sclerotiorin] | 97.9 | 96.1 | 95.7 (inactive) | 95.1 (inactive)
32 | C[N+](C)(C)CCOC(=O)CBr.[Br-] [Bromoacetylcholine bromide] | 98.5 | 122 | 87.8 (inactive) | 85.7 (inactive)
33 | O=C1CCCC2C3CCCN4CCCC(CN12)C34 (stereo unspecified) [Matrine] | 100 | 94.7 | 99.3 (inactive) | 94.6 (inactive)
34 | CC(C)C1CNC(C(=O)O)C1CC(=O)O (stereo unspecified) [Dihydrokainic acid] | 102 | 116 | 89.2 (inactive) | 88.7 (inactive)
35 | [Cl-].c1ccc2c(c1)[I+]c1ccccc1-2 [Diphenyleneiodonium chloride] | 61.4 | 34 | 123 (active) | 125 (inactive)
36 | CC1CCC2C(C)C3C(CC4C5CC=C6CC(OC7OC(CO)C(O)C(OC8OC(CO)C(O)C(O)C8O)C7OC7OC(C)C(O)C(O)C7O)CCC6(C)C5CCC43C)N2C1 (racemic) | 103 | 101 | 97.4 (inactive) | 86 (inactive)
37 | CCCN(CCC)C1CCc2c(F)ccc(O)c2C1.Cl (stereo not drawn) [R(+)-UH-301 hydrochloride] | 103 | 109 | 89.2 (inactive) | 101 (inactive)
38 | O=C(O)c1cc[c]([Hg][Cl])cc1 [4-Chloromercuribenzoic acid] | 102 | 111 | 91.8 (inactive) | 92.6 (inactive)
39 | CN1CC(NS(=O)(=O)N(C)C)CC2c3cccc4c3c(cn4C)CC21.Cl (stereo unspecified) [Mesulergine hydrochloride] | 101 | 100 | 93.4 (inactive) | 94.2 (inactive)
40 | Cl.Cl.Clc1cccc(N2CCNCC2)c1 [1-(3-Chlorophenyl)piperazine dihydrochloride] | 83.5 | 87.5 | 105 (inactive) | 100 (inactive)
41 | Br.CN1C2CC(OC(=O)C(CO)c3ccccc3)CC1C1OC12 (single isomer, unassigned; (-)) [(-)-Scopolamine hydrobromide] | 100 | 104 | 97.6 (inactive) | 103 (inactive)
42 | COc1cccc(C2(O)CCCCC2CN(C)C)c1 (stereo unspecified) [Tramadol] | 100 | 97.7 | 99.3 (inactive) | 109 (inactive)
43 | CCN(C)C(=O)Oc1cccc(C(C)N(C)C)c1 (stereo unspecified) [Rivastigmine] | 102 | 114 | 90 (inactive) | 105 (inactive)
44 | Nc1ncnc2c1ccn2C1OC(CO)C(O)C1O (stereo unspecified) [Tubericidin] | 42.7 | 32.3 | 118 (inactive) | 70.1 (inactive)
45 | CC1(C(=O)O)CCCC2(C)c3cc(O)ccc3CCC12 (stereo unspecified) [Podocarpic acid] | 100 | 102 | 101 (inactive) | 85.3 (inactive)
46 | Br.CN1CCc2cc(O)cc3c2C1Cc1ccc(O)c(O)c1-3 (stereo not drawn) [R(-)-2,10,11-Trihydroxyaporphine hybrobromide] | 99 | 113 | 84.4 (inactive) | 94.3 (inactive)
47 | C#CC1(O)CCC2C3CCC4=CC(=O)CCC4=C3C=CC21CC (stereo unspecified) [Gestrinone] | 99.4 | 100 | 91.2 (inactive) | 112 (inactive)
48 | O=c1[nH]c2ccccc2n1CCCN1CCC(n2c(=O)[nH]c3cc(Cl)ccc32)CC1 [Domperidone] | 97.7 | 98.7 | 94.7 (inactive) | 109 (inactive)
49 | CC(=O)C1=C(O)C2C3c4c[nH]c5cccc(c45)CC3C(C)(C)N2C1=O (stereo unspecified) [Cyclopiazonic acid] | 95.5 | 90.8 | 100 (inactive) | 101 (inactive)

Reference: the supplement of paper PMC7156485
